# Sampled rows, rich in hits. Any-hit rate of the full collection: about 9.5%.
# Tau FP inhib – qHTS for Inhibitors of Tau Fibril Formation, Fluorescence Polarization; 280,000 compounds, 0.39% hits; Potency, µM (top dose mostly 57.7 µM), for inactives: at the highest dose activity, negative = inhibition, actives largely listed as inhibitors; K18 P301L tau heparin fibrillization, Alexa594 FP, 6 h; further: nearly all actives have a fitted effect of over 55% in size
# Target sequence (P10636 561-689 P618L limits assumed): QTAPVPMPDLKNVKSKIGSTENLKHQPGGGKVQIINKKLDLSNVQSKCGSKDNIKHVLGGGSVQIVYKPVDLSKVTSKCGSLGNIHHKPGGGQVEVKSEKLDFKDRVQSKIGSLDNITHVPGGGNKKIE
#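 Heparin (20 uM) drove fibril formation of recombinant tau K18 P301L, 15 uM unlabeled with 0.24 uM Alexa 594 label, for 6 hr at 37 C in 100 mM sodium acetate pH 7. Fluorescence polarization (555/632 nm) read 1 hr after 30 uM ThT.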
# NPSR antagonist – qHTS Assay for Antagonists of the Neuropeptide S Receptor: cAMP Signal Transduction; CHO-NPSR cells, cAMP TR-FRET, antagonist mode; 220,000 compounds, 1% hits; Potency, µM (doses to about 38.3 µM), for inactives: top-dose activity change, negative = inhibition, actives largely listed as inhibitors; further: nearly all actives have a fitted effect of over 50% in size
# Tau fluor cs – Counterscreen qHTS for Inhibitors of Tau Fibril Formation, Fluorescence Polarization; tau K18 P301L Alexa594 fluorescence, heparin fibrillization; Potency, µM (highest dose often 57.7 µM), without a hit: at the highest dose activity change, negative = decrease; 280,000 compounds, 0.93% hits; AID 1463, 2008; further: nearly all actives have a fitted effect of over 55% in size
#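 Human tau K18 P301L (15 uM unlabeled, 0.24 uM Alexa 594-labeled) in 100 mM sodium acetate pH 7 with 20 uM heparin, 6 hr at 37 C. ThT 30 uM added, 1 hr ambient; Alexa 594 FP and total fluorescence read at 555/632 nm.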
# ALDH1A1 block – qHTS Assay for Inhibitors of Aldehyde Dehydrogenase 1 (ALDH1A1). Purified ALDH1A1, NADH fluorescence, propionaldehyde substrate. Potency, µM (top dose mostly 75.3 µM), for the others: at the highest dose activity, negative = inhibition, hits mostly inhibitors. 220,000 compounds, 7.3% hits. AID 1030, 2008; active means well fitted inhibition curve with a large enough effect, not every such curve was filed as active; inconclusive means small, poorly fitted or top-dose-only effect, or another doubt; inactive means no such curve, though single readings can be large or run the other way;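 further: plate controls were no enzyme wells and a reference inhibitor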
# Target sequence (P00352 whole entry, looked up): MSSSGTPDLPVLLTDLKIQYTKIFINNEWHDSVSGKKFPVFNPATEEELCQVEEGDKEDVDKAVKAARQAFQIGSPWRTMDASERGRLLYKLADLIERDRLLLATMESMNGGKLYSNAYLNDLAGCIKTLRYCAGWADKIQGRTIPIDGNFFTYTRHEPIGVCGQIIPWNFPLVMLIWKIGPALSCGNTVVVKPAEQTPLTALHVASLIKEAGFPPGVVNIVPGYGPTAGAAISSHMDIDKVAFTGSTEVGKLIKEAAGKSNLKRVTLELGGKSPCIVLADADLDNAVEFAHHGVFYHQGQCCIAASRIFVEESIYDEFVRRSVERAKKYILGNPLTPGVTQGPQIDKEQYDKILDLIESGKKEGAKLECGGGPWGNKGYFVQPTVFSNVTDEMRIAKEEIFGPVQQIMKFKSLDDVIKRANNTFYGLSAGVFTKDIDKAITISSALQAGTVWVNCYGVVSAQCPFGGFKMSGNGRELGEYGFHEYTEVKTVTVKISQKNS
# Tau fibril ThT – qHTS for Inhibitors of Tau Fibril Formation, Thioflavin T Binding | recombinant tau K18 P301L (four-repeat tau fragment), heparin-induced fibrillization, ThT fluorescence | Microtubule-associated protein tau (Homo sapiens), P10636 | Potency, µM (series often up to 57.4 µM), for inactives: at the highest dose activity, negative = inhibition, most hits filed as inhibitors | AID 1460, 2008 | 270,000 compounds, 2.1% hits; further: nearly all actives have a fitted effect of over 55% in size
#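 Heparin-induced (20 uM) aggregation of recombinant human K18 P301L tau, 15 uM unlabeled with 0.24 uM labeled, pH 7 acetate buffer, 6 hr at 37 C with compound. Fibrils quantified by 30 uM ThT fluorescence after 1 hr ambient incubation.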
# HPGD block – qHTS Assay for Inhibitors of HPGD (15-Hydroxyprostaglandin Dehydrogenase) | Potency, µM, for inactives: at the highest dose activity change, negative = inhibition, most hits filed as inhibitors | 15-hydroxyprostaglandin dehydrogenase [NAD(+)] (Homo sapiens), P15428 | purified HPGD, NADH fluorescence kinetic, PGE2 substrate | 150,000 compounds, 4.3% hits | AID 894, 2007; active means well fitted inhibition curve with a large enough effect, not every such curve was filed as active; inconclusive means small, poorly fitted or top-dose-only effect, or another doubt; inactive means no such curve, though single readings can be large or run the other way
#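 20 nM HPGD preincubated 15 min at room temperature with compound in 50 mM Tris-HCl pH 8, 0.01% Tween 20. Started with 1 mM NAD+ and 30 uM prostaglandin E2; NADH fluorescence (360/450 nm) read 5 times over 30-s intervals, last minus first.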
# * = called active by the depositor; ? = inconclusive; . = no result shown; [ ] = another dose, or the depositor's remark. Unless noted, the call rests on the fitted dose curve; in most records, active means well fitted curve in the direction sought with a large enough effect; inconclusive means small, poorly fitted or top-dose-only effect, or another doubt; inactive means no such curve, though single readings can be large; an effect the other way counts as inactive or inconclusive. Unless noted, on the % scale 0 is the no-effect control and ±100 the full control effect; potency means the concentration at half of the fitted maximal effect.
SMILES,Tau FP inhib,NPSR antagonist,Tau fluor cs,ALDH1A1 block,Tau fibril ThT,HPGD block
Cc1ccc(Cn2c(Sc3nnc(C)s3)nc3c2c(=O)[nH]c(=O)n3C)cc1,7%,-7%[46.1 µM],5%,-18%,-5%,-2%
COc1ccc(N=C(NN)c2ccc3ccccc3n2)cc1,-5%,-7%,-10%,?,16µM*,?
Cc1cc2c(NC(=O)CCCC(=O)O)cccc2nn1,-2%,13%,-3%,.,.,.
[O-]/C(=C(\C(=S)NCc1ccc2c(c1)OCO2)[n+]1ccccc1)c1ccc(Cl)s1,0%,-15%,-22%,16µM*,?,.
C/C(=N\NC(=S)NC1CCCCC1)c1ccc(O)cc1,-3%,-54%,-29%,14µM*,-14%,.
c1ccc(-n2nnnc2SCc2cn3cccnc3n2)cc1,-12%,-1%[46.1 µM],-4%,?,-5%,?
O=C(NC(=S)Nc1ccccc1C(F)(F)F)c1ccccc1F,0%,-10%,0%,4%,1%,.
C[C@@H](C(=O)NCc1ccc(C(F)(F)F)nc1)[C@H]1C[C@]1(C)[C@H](NC(=O)OCc1ccccc1)c1ccccc1,5%,.,-25%,?,-13%,-11%
COc1ccc2[nH]c3c4c(ccc3c2c1)C(=O)C=CC4=O,11µM*,?,2µM*[quencher],.,3.5µM*,.
CC(C)CNS(=O)(=O)c1ccc(NC(=O)Cn2nc(-c3ccc(F)cc3)ccc2=O)cc1,?,3%,?,5%,9%,7.9µM*
O=C(c1ccncc1)N1CCC2(CC1)CN(Cc1cc(C(F)(F)F)cc(C(F)(F)F)c1)C2,.,.,.,-12%,.,-7%
COc1ccc(Oc2ncc3ncc(=O)n(Cc4cccc(OC)c4)c3n2)cc1,.,.,.,-5%,.,18µM*
Cc1nn(CC(=O)NCCc2ccccc2Cl)c(=O)c2nn(-c3ccccc3)c(C)c12,3%,.,-2%,.,0%,.
CCOC(=O)c1c(C)[nH]c(N=Nc2ccccc2)c1C,?,-30%[46.1 µM],?,3%,7.9µM*,-13%
CCOC(=O)c1c(C)[nH]c(N=Nc2ccccc2Cl)c1C,2%,-39%,?,.,5µM*,.
CN(c1nnc(NC(=O)Nc2ccccc2C(F)(F)F)s1)C1CCCCC1,-6%,.,-1%,.,1%,.
CCOC(=O)c1ccc(NC(=O)CN2CCc3ccccc3C2)cc1,-2%,-26%[46.1 µM],-17%,14µM*,?,-26%
CCOC(=O)c1ccccc1NC(=O)CN(c1ccccc1)S(=O)(=O)N(C)C,11%,-29%[46.1 µM],-5%,28µM*,-6%,-5%
O=C(O)CSC1CC(=O)N(c2ccc(Cl)c(Cl)c2)C1=O (stereo unspecified),-4%,-6%[46.1 µM],0%,3.2µM*,-3%,-14%
CCOc1ccc(OCC)c(NC(=O)CCc2nc3cccnc3n2-c2ccccc2)c1,7%,.,-22%,.,-11%,.
COC(=O)c1sc(N2C(=O)C(O)=C(C(=O)c3ccc(C)o3)C2c2ccc(F)cc2)nc1C (stereo unspecified),-7%,22%[46.1 µM],-12%,?,?,8.9µM*
COCC1=Cc2cc3c(cc2C(C(C(=O)OC)C(=O)OC)N1C(=O)OC)OCO3 (stereo unspecified),?,.,0%,-5%,?,0%
Cc1cc(NC(=O)c2noc3c2CCCC3)no1,0%,-5%[46.1 µM],4%,-3%,0%,-7%
CCCn1c(N)c(C(c2ccc(C(=O)OC)cc2)N2CCN(c3ccccc3)CC2)c(=O)[nH]c1=O (stereo unspecified),-9%,-20%[46.1 µM],-6%,?,?,-19%
Cc1[nH]c2ccccc2c1SCc1ccccc1,-5%,?,18µM*[quencher],0%,?,.
SMILES,Tau FP inhib,NPSR antagonist,Tau fluor cs,ALDH1A1 block,Tau fibril ThT,HPGD block
CC(C)NC(=O)/C(C#N)=C\c1ccc(N(C)C)o1,9%,-5%,10%[2.34 µM],?,-12%,.
CCOC(=O)N1CCN(CC(O)c2ccc3cc[nH]c3c2)CC1 (stereo unspecified),8%,-1%[46.1 µM],0%,-3%,-8%,-8%
COC(=O)c1ccc(NC(=O)CCNS(=O)(=O)c2cccc3nsnc23)cc1,-7%,.,-19%,.,-8%,.
Nc1nc(SCC(=O)C23CC4CC(CC(C4)C2)C3)n[nH]1,5%,-1%[46.1 µM],-4%,?,2%,-3%
Cc1cn(-c2ccc(Br)cc2)[nH]c1=O,0%,?,-7%,4%,-23%,25µM*
Cc1ccc(N2CCN(C(=S)c3ccc(-c4cccc([N+](=O)[O-])c4)o3)CC2)cc1,2%,-18%,?,3.2µM*,?,.
CCNC(=S)N/N=C1\CCCCc2ccccc21,-5%,-23%,-12%,?,-10%,-24%
COc1ccc(CNC(=O)C(NC(C)=O)C(=O)Nc2ccc(C(C)C)cc2)cc1 (stereo unspecified),1%,-6%,-7%,-8%,-5%,.
CN(C)CCCn1c(SCC(=O)Nc2sc3c(c2C#N)CCCC3)nnc1-c1ccncc1,8%,-2%[46.1 µM],-10%,7.1µM*,-7%,6%
Cc1nn2c(COc3ccc(NC(=O)c4ccccc4Cl)cc3)nnc2c2ccccc12,6%,1%,-5%,5%,?,14µM*
CC(=O)Nc1ccc(N2CCCC2)cc1,?,-23%[46.1 µM],?,?,28µM*,-14%
Cc1c(C#N)c(N=CN(C)C)c(C(=O)c2ccccc2)n1-c1ccc(Br)cc1,-5%,?,-11%,5%,-14%,-1%
CCOc1ccc(NC(=O)C2CCN(c3nnnn3-c3ccccc3)CC2)cc1,-4%,-4%[46.1 µM],-22%,13µM*,-11%,-3%
CC(=O)/C(=N/Nc1ccccc1C)N1CCOCC1,-2%,7%[46.1 µM],0%,18µM*,-8%,-27%
CCOC1=NC(C(=O)O)c2ccccc2/C(=C(/C)Cl)N1 (stereo unspecified),2%,-8%[46.1 µM],-5%,4µM*,-6%,-2%
COC(=O)c1cc(=O)n2c(-c3ccc(OC)cc3)csc2n1,5%,-5%[46.1 µM],-5%,5µM*,-7%,-10%
C=CCn1c2ccccc2c2nnc(SCC(=O)Nc3c(C)n(C)n(-c4ccccc4)c3=O)nc21,-4%,-4%[46.1 µM],-2%,-9%,-2%,-7%
CN1CCN(C(=O)c2ccc3c(c2)NC(=O)C(C)(C)O3)CC1,2%,-13%[46.1 µM],-3%,-4%,-4%,8.9µM*
